The whole screen tested about 310,000 compounds, of which about 14,000 (4.5%) showed an effect of 50% or more. Effects have a minus sign here. Only a selection was taken, and strong results are over-represented in it overall.

Consider 84 compounds from PMC4336329 (PLoS ONE, 2015).
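Further: peak tail current of the secondary pulse compared with the same well before compound.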

The experiment deals with human ether-à-go-go-related gene (hERG) potassium channel (human, UniProt Q12809). Kind of experiment: primary screen, population patch clamp on CHO cells stably expressing hERG; higher = less effect of the substance.
Sequence of human ether-à-go-go-related gene (hERG) potassium channel (Q12809 whole entry, looked up): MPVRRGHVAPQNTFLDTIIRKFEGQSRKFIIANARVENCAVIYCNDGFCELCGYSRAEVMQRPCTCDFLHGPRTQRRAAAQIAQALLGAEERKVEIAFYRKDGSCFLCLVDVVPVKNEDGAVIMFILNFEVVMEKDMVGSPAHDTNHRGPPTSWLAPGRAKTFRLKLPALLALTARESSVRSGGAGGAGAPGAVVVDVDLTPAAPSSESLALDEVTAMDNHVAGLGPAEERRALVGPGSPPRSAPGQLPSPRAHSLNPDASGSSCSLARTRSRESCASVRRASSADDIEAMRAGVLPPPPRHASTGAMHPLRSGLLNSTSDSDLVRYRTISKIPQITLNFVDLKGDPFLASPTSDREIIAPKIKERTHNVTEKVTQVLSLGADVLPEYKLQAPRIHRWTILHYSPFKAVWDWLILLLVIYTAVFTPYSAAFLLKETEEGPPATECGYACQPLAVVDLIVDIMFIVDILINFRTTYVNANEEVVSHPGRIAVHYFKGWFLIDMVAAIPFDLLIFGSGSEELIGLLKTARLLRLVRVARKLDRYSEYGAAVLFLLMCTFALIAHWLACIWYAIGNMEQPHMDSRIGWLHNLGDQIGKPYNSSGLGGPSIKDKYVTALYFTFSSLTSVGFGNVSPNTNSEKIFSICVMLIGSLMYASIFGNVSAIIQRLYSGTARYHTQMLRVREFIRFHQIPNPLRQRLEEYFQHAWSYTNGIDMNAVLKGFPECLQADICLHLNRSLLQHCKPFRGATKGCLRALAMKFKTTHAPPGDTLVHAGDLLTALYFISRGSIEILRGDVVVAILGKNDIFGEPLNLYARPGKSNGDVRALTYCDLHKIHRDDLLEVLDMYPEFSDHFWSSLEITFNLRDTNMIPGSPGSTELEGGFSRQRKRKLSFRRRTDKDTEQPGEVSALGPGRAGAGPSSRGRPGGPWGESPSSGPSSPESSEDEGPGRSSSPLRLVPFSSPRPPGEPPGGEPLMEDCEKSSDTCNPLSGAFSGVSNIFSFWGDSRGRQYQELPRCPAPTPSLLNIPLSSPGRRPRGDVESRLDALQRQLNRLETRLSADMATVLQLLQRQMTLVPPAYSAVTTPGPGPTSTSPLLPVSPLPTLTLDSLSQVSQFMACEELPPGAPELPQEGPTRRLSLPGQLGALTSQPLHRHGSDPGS
For `C=CCn1cc(C(=O)c2cc(Br)ccc2O)cc(C#N)c1=O`, the “hERG current change (%, negative = inhibition) at 10uM” value is -17.5%.
As for `COc1ccc(C(=O)c2c[nH]c(C(=O)NCc3cccnc3)c2)cc1`, the figure is -12.7%.
As for `Cc1ccc(OCc2nc(C#N)c(N3CCN(Cc4ccccc4)CC3)o2)cc1`, the figure is -6.23%; as for `CCOc1ccc2nc(NCCNC(=O)c3cc(OC)c(OC)c(OC)c3)c(C#N)cc2c1`, 5.24%.
As for `OCC1(CCOc2ccccc2)CCN(Cc2cc(Cl)ccc2O)CC1`, the figure is -24.7%; as for `CCCNc1c(NS(=O)(=O)c2ccc(C3CCCCC3)cc2)c(=O)oc2ccccc12`, 21.9%.
In the case of `COC(=O)c1cc(Br)c(=O)n(-c2nccs2)c1`, the “hERG current change (%, negative = inhibition) at 10uM” value is on record as -5.98%.
As for `O=C(CSc1nnc(-c2cnccn2)n1Cc1ccco1)c1ccccc1`, the figure is -16.3%.
With `CCC1CCCCN1CCCNC(=O)c1ccc(/C=C2/Sc3ccccc3NC2=O)cc1` (stereo not drawn), the “hERG current change (%, negative = inhibition) at 10uM” value was -76.9%.
As for `COc1ccc(CNCc2cc(OC)ccc2OC)cc1.O=C(O)C(=O)O`, the figure is -30.3%; as for `CCn1ccnc1CNCc1cn(-c2cc(C)ccc2C)nc1-c1ccccc1`, -69.3%; as for `O=C(NNC(=O)c1cnccn1)c1ccc(Cl)cc1`, 10.1%.
Then `Cc1nc(C(=O)NC2CC2)sc1C1(C)CC(c2ccccc2)=NO1` (stereo not drawn), with -8.63%.
`COc1ccc2c(c1)O[C@@]1(CCCC[C@@H]1C)CC2=O`: the “hERG current change (%, negative = inhibition) at 10uM” value was -1.09%.
Then `COc1ccc(S(=O)(=O)N2CCC(N3CCN(c4ccccc4OC)CC3)CC2)cc1`, with -66.5%; and `O=S(=O)(NN=C1CCCCCCC1)c1ccc(Br)cc1`, with 4.3%.
Regarding `CCOC(=O)c1c(NC(=O)Nc2ccc(C)cc2)sc2c1CCN(C)C2`, the “hERG current change (%, negative = inhibition) at 10uM” value was -47.6%.
For `CC(C)C[C@@H](CSc1ccc(Br)cc1)N1CCN(C)CCC1=O`, the “hERG current change (%, negative = inhibition) at 10uM” value is listed as -64.7%.
As for `COC(=O)c1c(S(C)(=O)=O)nc(-c2ccccc2)[nH]c1=O`, the figure is -2.13%.
As for `COc1ccc(CCNC(=O)CCC(=O)N2CCOc3ccc(Cl)cc32)cc1OC`, the figure is -20.2%; as for `CCOC(=O)C1CCN(S(=O)(=O)c2ccc(CN3C(=O)c4cccnc4C3=O)cc2)CC1`, -9.61%.
Turning to `Cc1ccc(CNC(=O)C2CC(=O)OC23CCCC3)c(C)c1` (stereo not drawn), the “hERG current change (%, negative = inhibition) at 10uM” value is -0.109%.
With `Cc1ccc(SCCNC(=O)/C=C/c2ccc(Cl)cc2)cc1`, the “hERG current change (%, negative = inhibition) at 10uM” value is -0.0121%.
Then `CC(=O)c1ccc(N2C(=O)C3C4C=CC(CC4)C3C2=O)cc1` (stereo not drawn), with 13.6%; and `CC(=O)OC(C(=O)NC1CCCCC1)c1ccncc1` (stereo not drawn), with -11.7%.
As for `CSCC[C@H](NC(=O)C1=NN(c2c(F)c(F)cc(F)c2F)C(=O)CC1)c1nc2ccccc2[nH]1`, the figure is -13.3%.
As for `Cc1ccc(-c2nnc(CCC(=O)NCC3C4CC5CC(C4)CC3C5)o2)s1` (stereo not drawn), the figure is -6.1%.
Regarding `CCS(=O)(=O)N1CCN(c2ccc([N+](=O)[O-])c(NCc3cccnc3)c2)CC1`, the “hERG current change (%, negative = inhibition) at 10uM” value turned out to be -49.1%.
Then `Cc1cc(C)nc(N/N=C/c2ccc([N+](=O)[O-])o2)n1`, with 2.14%; and `COc1ccc(/C=C/C(=O)c2ccc(NC3=NCCCS3)cc2)cc1OC`, with -37.7%; and `COc1ccc(Br)cc1CN1CCN(C(=O)c2cccc(F)c2)CC1.O=C(O)C(=O)O`, with -39.2%.
As for `O=C(c1cc(-c2ccc(Cl)s2)nc2ccccc12)N1CCCC1`, the “hERG current change (%, negative = inhibition) at 10uM” value was 4.92%.
Then `O=C(Nc1cccc(S(=O)(=O)N2CCOCC2)c1)C1=NN(c2ccccc2)C(=O)CC1`, with -42.9%; and `COc1cccc(NC(=O)CN2CCC(C)CC2)c1`, with 1.52%; and `O=C(c1ccco1)N1CCN(C(=O)c2sccc2-c2ccccc2)CC1`, with -8.12%.
As for `Cc1ccc(C)c(C2=CSC3=NS(=O)(=O)CCN23)c1`, the figure is 12.3%.
Then `CCOc1ccc(OCCC(=O)OCC(=O)c2c(N)n(C)c(=O)n(C)c2=O)cc1`, with -23%; and `Cc1ccc(NC(=O)c2cccc(S(=O)(=O)N3CCN(c4ccc(F)cc4)CC3)c2)nc1`, with -14.6%.
As for `CCOC(=O)C1(Cc2ccccc2)CCN(Cc2cnn(CC)c2)CC1`, the “hERG current change (%, negative = inhibition) at 10uM” value is -21.2%.
As for `O=C1COc2ccc(-c3n[nH]c(=O)c4ccccc34)cc2N1`, the figure is -2.91%.
Then `CC1(C)Cc2c(cnn2-c2ccc(F)cc2)C(NC(=O)C2CCC2)C1` (stereo not drawn), with -79.2%.
As for `CSc1ccc(/C=N/NC(=O)CN2CCN(Cc3ccc(C)cc3)CC2)cc1`, the figure is -63.2%.
In the case of `Cc1cc(C)nc(SCCC(=O)Nc2ccc(F)cc2)n1`, the “hERG current change (%, negative = inhibition) at 10uM” value is 7.84%.
As for `CCOC(=O)c1c(C)nn(-c2ccc(NC(=O)c3cccs3)cc2)c1C`, the figure is 16.8%; as for `Cn1c(N2CCC(C(N)=O)CC2)nc2c1c(=O)n(Cc1cccc(Br)c1)c(=O)n2C`, -64.7%; as for `Cl.N=c1n(Cc2ccccc2Cl)c2ccccc2n1CC(O)c1ccco1` (stereo not drawn), -56.7%.
For the compound `O=C(c1ccco1)N1CCN(Cc2cc(=O)c(OCc3ccccc3F)co2)CC1`, the “hERG current change (%, negative = inhibition) at 10uM” value is -30.4%.
For the compound `Cc1cccc(-c2nc(Nc3cccc(O)c3)c3ccccc3n2)c1`, the “hERG current change (%, negative = inhibition) at 10uM” value was 21.8%.
Then `CC(=O)n1cc([C@@H]2C=C(C(=O)N3CCOCC3)O[C@H](OCCCCO)C2)c2ccccc21`, with -51.6%; and `CCOC(=O)N1CCN(Cc2cccs2)CC1`, with 24.3%; and `C[n+]1cccc(C2C(C#N)=C(N)Oc3c2ccc2ccccc32)c1.[I-]` (stereo not drawn), with 13.7%.
As for `O=C(CCc1ccccc1)Nc1ccccc1C(=O)NCc1ccco1`, the figure is 0.64%; as for `CCN(CC)C(=O)c1sc(NC(=O)Cc2cccs2)c(C#N)c1C`, -6.24%.
As for `CCCCN(CC)CCNC(=O)c1cn(-c2ccc(Cl)cc2)c(=O)c2ccccc12`, the figure is -77.7%.
Regarding `COc1cccc(OCC(O)CN2CCN(c3ccccc3)CC2)c1` (stereo not drawn), the “hERG current change (%, negative = inhibition) at 10uM” value is listed as -45.2%.
As for `COc1ccc(CNC(=O)c2cccc(NC(=O)c3ccccc3)c2)cc1`, the figure is -71.5%.
Then `COCCN(C(=O)c1ccccc1F)c1nc(-c2ccc(OC)cc2)cs1`, with 16.7%; and `Cc1ccc2c(CN3CCCCC3)cc(=O)oc2c1`, with -16.1%.
Then `O=C(N/N=C/c1ccco1)c1cc(-c2cccc3ccccc23)n[nH]1`, with 7.01%; and `CCN(CC)CC(=O)Nc1ccc(Cl)cc1C(=O)c1ccccc1`, with -21.2%.
Take `O=C(NCC(=O)N(c1cccc(F)c1)C(C(=O)NCC1CCCO1)c1ccccc1)c1ccco1` (stereo not drawn): the “hERG current change (%, negative = inhibition) at 10uM” value was determined as 6.26%.
Then `COc1cc(/C=C/CO)cc(OC)c1OC/C=C(\C)CCC=C(C)C`, with 1.34%; and `CCCN(N=Nc1cccc([N+](=O)[O-])c1)c1cccc([N+](=O)[O-])c1`, with 3.14%.
Then `O=C(O)CC(Sc1n[nH]c(=S)s1)C(=O)O` (stereo not drawn), with 18.2%; and `OCC1CCN(Cc2cn(Cc3ccccc3)nc2-c2cc3ccccc3o2)CC1`, with -67%.
As for `CCn1ccnc1CN1CCc2c([nH]c3ccccc23)C1C1CCCCC1` (stereo not drawn), the figure is -19.4%.
For the compound `O=C1N/C(=N\N=C\c2ccco2)SC1Cc1ccc(F)cc1` (stereo not drawn), the “hERG current change (%, negative = inhibition) at 10uM” value is 14%.
As for `Br.N=c1n(CCN2CCOCC2)c2ccccc2n1CC(=O)c1ccc(Cl)c(Cl)c1`, the figure is -73.2%.
Then `O=C(NNC(=O)c1ccccc1Br)c1cccc(Cl)c1`, with -7.94%; and `CCc1ccc(CN2CCC(Oc3ccc(C(=O)N4CCCC4)cc3)CC2)cc1`, with -81.3%; and `COc1ccccc1N1CCN(c2ncnc3c2oc2ccccc23)CC1`, with 6.73%.
Then `O=C(CCc1nc(-c2ccccc2Cl)no1)NCCc1ccccc1`, with 7.08%; and `O=C1CN(S(=O)(=O)c2cccc(Cl)c2Cl)c2ccccc2N1`, with 3.58%.
For the compound `CCC(=O)c1c[nH]c(C(=O)NCc2ccccc2OC)c1`, the “hERG current change (%, negative = inhibition) at 10uM” value worked out at -6.15%.
On to `COCCNCC1C(Oc2ccc(Cl)cc2)C(=O)N1c1ccccc1C.Cl` (stereo not drawn), for which the “hERG current change (%, negative = inhibition) at 10uM” value is given as -8.44%.
For the compound `Cc1c(N=Cc2c(O)n(CCc3ccc(F)cc3)c(=O)[nH]c2=O)c(=O)n(-c2ccccc2)n1C`, the “hERG current change (%, negative = inhibition) at 10uM” value was -61.9%.
Turning to `O=C(COc1ccc2c(c1)CCC2)N1CCN(c2ccc(F)cc2)CC1`, the “hERG current change (%, negative = inhibition) at 10uM” value was -2.53%.
Then `CCN(CC(=O)Nc1ccc(NC(C)=O)cc1)C(=O)c1ccc(NC2CC2)c([N+](=O)[O-])c1`, with -46.1%; and `CCC(C(=O)Nc1ccc([N+](=O)[O-])cn1)c1ccccc1` (stereo not drawn), with -67.4%; and `CCN(CC)S(=O)(=O)c1ccc2c(c1)N(CC(=O)N1CCCC1)C(=O)CO2`, with -5.64%.
Then `COC(=O)c1ccc(NC(=O)CN2CCN(CCO)CC2)cc1.Cl`, with -5.29%.
Then `COc1ccccc1NC(=O)N1CCC(c2nc3ccccc3o2)CC1`, with -6.16%; and `CCC(Sc1nc2n[nH]c(C)c2c(=N)n1-c1cc(Cl)ccc1C)C(=O)N1CCOCC1` (stereo not drawn), with -0.58%; and `COc1ccccc1N1CCN(C(=O)c2cc3n(n2)C(C(F)(F)F)CC(c2ccco2)N3)CC1` (stereo not drawn), with -1.94%.
